Screen size: about 5,600 compounds; about 4,100 (73%) were called active. Another 4% or so got no clear call; they are omitted.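 Rule for the calls: active = mean replicate inhibition above about 95% and at least 55% of replicates individually reaching it (limit read from the data); inconclusive = only one of the two criteria is met; inactive = neither criterion is met.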 So high a share suggests a set chosen from earlier hits. The list is a sample of the results.
Assay: blockers of Trypanosoma cruzi growth in host cells – cell-based, NIH3T3 host, beta-gal parasite, luminescence, cherry-pick, confirmation (AID 651739)
Settings: T. cruzi beta-gal in NIH3T3, GalScreen luminescence, 90 h; at 8.35 µM; stronger effect = higher value

Which inhibition does the source give for `CC(C)CC#Cc1ccc2c(c1)O[C@H](CN(C)C(=O)C1CC1)[C@@H](C)CN([C@@H](C)CO)S2(=O)=O` here?
The inhibition was 111% (active).

With `C[C@H](CO)N1C[C@H](C)[C@@H](CN(C)S(=O)(=O)c2cccc(F)c2)OCc2ccccc2-c2c(n(C)c3ccccc23)C1=O` as the compound, how does the inhibition read?
Its inhibition is 99.6% (active).

With `N#C[C@@H]1[C@@H](c2ccc(/C=C/c3ccccc3)cc2)[C@@H](CO)N1C(=O)C1CC1` as the compound, how does the inhibition read?
The inhibition was 108% (active).

With `COc1ccc(S(=O)(=O)N(C)C[C@H]2OCCCC[C@H](C)Oc3ccc(NS(=O)(=O)c4ccc(F)cc4)cc3C(=O)N([C@@H](C)CO)C[C@@H]2C)cc1` as the compound, how does the inhibition read?
Its inhibition is 106% (active).

Which inhibition does the source give for `O=C(CN1CCOCC1)N1CCCCN2[C@@H](CO)[C@H](c3ccc(/C=C/c4ccccc4)cc3)[C@@H]2C1` here?
The inhibition was 99.6% (active).

Which inhibition does the source give for `C[C@H](CO)N1C[C@H](C)[C@@H](CN(C)Cc2ccncc2)Oc2cc(Br)ccc2S1(=O)=O` here?
Its inhibition is 95.7% (active).

With `COc1ccc(S(=O)(=O)N(C)C[C@H]2Oc3c(NC(=O)Nc4cccc5ccccc45)cccc3C(=O)N([C@@H](C)CO)C[C@H]2C)cc1` as the compound, how does the inhibition read?
Its inhibition is 98.8% (active).

For `COc1ccc(-c2ccc3c(c2)[C@@H]2[C@@H](CCN2C(=O)Cc2ccccn2)[C@H](CO)N3C)cc1`, which inhibition is on record?
Its inhibition is 108% (active).

With `CCC(=O)N1CCCCN2[C@H](C1)[C@@H](c1ccc(-c3ccc(F)cc3)cc1)[C@@H]2CO` as the compound, how does the inhibition read?
The inhibition was 60.2% (inactive).

With `COc1cccc(S(=O)(=O)N2CCCCN3[C@H](C2)[C@H](c2ccc(C#CC(C)C)cc2)[C@@H]3CO)c1` as the compound, how does the inhibition read?
The inhibition was 102% (active).

Which inhibition does the source give for `Cc1ccc(-c2cnc3c(c2)C(=O)N([C@@H](C)CO)C[C@@H](C)[C@H](CN(C)Cc2ccccc2F)O3)cc1` here?
The inhibition was 102% (active).

Which inhibition does the source give for `CN1c2ccc(-c3ccccc3)cc2[C@@H]2[C@@H](CCN2C(=O)c2ccncc2)[C@@H]1CO` here?
Its inhibition is 100% (active).

Which inhibition does the source give for `O=C(c1ccccn1)N1CC[C@@H]2[C@H]1c1cc(-c3ccccc3)ccc1N[C@@H]2CO` here?
Its inhibition is 107% (active).

With `O=C(CN1CCOCC1)N1CCCCN2[C@@H](CO)[C@H](c3ccc(-c4ccccc4)cc3)[C@@H]2C1` as the compound, how does the inhibition read?
The inhibition was 81.6% (inactive).

With `C[C@H](CO)N1C[C@H](C)[C@@H](CN(C)Cc2ccc(C(=O)Nc3ccccc3N)cc2)Oc2c(NC(=O)c3ccc(-c4nccs4)cc3)cccc2C1=O` as the compound, how does the inhibition read?
The inhibition was 99.3% (active).

With `COc1ccc(NC(=O)N(C)C[C@@H]2OCCCC[C@@H](C)Oc3ccc(NS(=O)(=O)c4ccc(Cl)cc4)cc3C(=O)N([C@H](C)CO)C[C@H]2C)cc1` as the compound, how does the inhibition read?
The inhibition was 104% (active).

With `O=C(Nc1ccc2c(c1)[C@@H]1C[C@H](CC(=O)N3CCOCC3)O[C@@H](CO)[C@@H]1O2)c1ccc2c(c1)OCO2` as the compound, how does the inhibition read?
The inhibition was 13.5% (inactive).

For `CCCNC(=O)N1[C@@H]2c3cccc(=O)n3C[C@H]1[C@H](CO)[C@H]2C(=O)NCC(F)(F)F`, which inhibition is on record?
The inhibition was 21.5% (inactive).

With `COc1ccc(S(=O)(=O)N2CCCCN3[C@H](CO)[C@@H](c4ccc(C#CC(C)C)cc4)[C@H]3C2)cc1` as the compound, how does the inhibition read?
The inhibition was 109% (active).

With `C[C@@H]1CN([C@@H](C)CO)S(=O)(=O)c2ccc(C#Cc3ccccc3)cc2O[C@@H]1CN(C)C(=O)Nc1ccccc1` as the compound, how does the inhibition read?
Its inhibition is 103% (active).

With `O=C(Nc1ccc(-c2ccccc2)cc1)[C@H]1[C@H](CO)[C@H]2Cn3c(cccc3=O)[C@H]2N1CC1CC1` as the compound, how does the inhibition read?
Its inhibition is 101% (active).

With `O=C(c1cccc(F)c1)N1CC[C@@H]2[C@@H](CO)Nc3ccc(C#Cc4cccc(F)c4)cc3[C@@H]21` as the compound, how does the inhibition read?
Its inhibition is 106% (active).

Which inhibition does the source give for `COc1cccc(C#Cc2ccc([C@@H]3[C@H](C#N)N[C@H]3CO)cc2)c1` here?
The inhibition was 101% (active).

Which inhibition does the source give for `C[C@H](CO)N1C[C@H](C)[C@H](CN(C)Cc2cccnc2)Oc2cc(C#CC3CCCC3)ccc2S1(=O)=O` here?
Its inhibition is 108% (active).

For `N#C[C@@H]1[C@@H](c2ccccc2)[C@@H](CO)N1C(=O)Cc1ccccc1`, which inhibition is on record?
Its inhibition is 78.3% (inactive).

Which inhibition does the source give for `COc1cccc(S(=O)(=O)Nc2ccc3c(c2)[C@H]2C[C@H](CC(=O)NCc4ccc(Cl)cc4)O[C@H](CO)[C@H]2O3)c1` here?
Its inhibition is 104% (active).

With `C[C@@H]1CCCCO[C@@H](CN(C)CC2CC2)[C@H](C)CN([C@H](C)CO)C(=O)c2cc(NC(=O)C3CCCCC3)ccc2O1` as the compound, how does the inhibition read?
Its inhibition is 99.2% (active).

For `C[C@@H]1CCCCO[C@H](CN(C)C(=O)NC2CCCCC2)[C@H](C)CN([C@H](C)CO)C(=O)c2cc(NC(=O)Nc3ccc(F)cc3)ccc2O1`, which inhibition is on record?
Its inhibition is 97.3% (active).

Which inhibition does the source give for `C[C@H](O)C#Cc1ccc([C@@H]2[C@H]3CN(S(=O)(=O)c4ccccc4)CCCCN3[C@H]2CO)cc1` here?
Its inhibition is 32.8% (inactive).

For `C[C@@H]1CCCCO[C@H](CN(C)Cc2ccc(C(F)(F)F)cc2)[C@H](C)CN([C@H](C)CO)C(=O)c2cc(NC(=O)Nc3ccc(F)cc3)ccc2O1`, which inhibition is on record?
The inhibition was 96.3% (active).

With `C[C@H](CO)N1C[C@H](C)[C@@H](CN(C)C(=O)Nc2ccnc(N3CCOCC3)c2)OCc2ccccc2-c2ccccc2C1=O` as the compound, how does the inhibition read?
The inhibition was 100% (active).

Which inhibition does the source give for `C[C@@H]1CN([C@H](C)CO)C(=O)c2cc(NC(=O)Nc3ccc(F)cc3)ccc2O[C@@H](C)CCCCO[C@@H]1CN(C)CC1CCCCC1` here?
The inhibition was 90.7% (inactive).

With `OC[C@@H]1[C@H](c2ccc(C#Cc3ccccc3)cc2)[C@@H]2CN(Cc3cncnc3)CCCCN12` as the compound, how does the inhibition read?
Its inhibition is 104% (active).

With `C[C@@H]1CCCCO[C@H](CN(C)S(=O)(=O)c2cccs2)[C@H](C)CN([C@H](C)CO)C(=O)c2cc(NS(=O)(=O)c3ccc(F)cc3)ccc2O1` as the compound, how does the inhibition read?
Its inhibition is 109% (active).

For `COc1ccc(-c2ccc([C@H]3[C@H]4CN(C(=O)c5ccc6c(c5)OCO6)CCCCN4[C@H]3CO)cc2)cc1`, which inhibition is on record?
Its inhibition is 106% (active).

For `CC(=O)N(C)C[C@H]1Oc2cc(C#CCN(C)C)ccc2S(=O)(=O)N([C@@H](C)CO)C[C@@H]1C`, which inhibition is on record?
The inhibition was 95.7% (active).

Which inhibition does the source give for `C[C@@H]1CN([C@@H](C)CO)C(=O)c2cc(C#CC3CCCCC3)cnc2O[C@H]1CN(C)S(=O)(=O)c1ccccc1` here?
The inhibition was 107% (active).

With `O=C(NCc1ccccn1)[C@@H]1[C@@H](CO)[C@@H]2Cn3c(ccc(/C=C/c4ccccc4)c3=O)[C@H]1N2CC1CC1` as the compound, how does the inhibition read?
Its inhibition is 66.3% (inactive).

Which inhibition does the source give for `O=C(Nc1ccc(Cl)cc1)N[C@@H]1CC[C@@H](CCNC(=O)c2ccccc2F)O[C@H]1CO` here?
Its inhibition is 45.6% (inactive).

For `C[C@@H]1CN([C@@H](C)CO)C(=O)c2cc(NC(=O)Nc3ccc4c(c3)OCO4)ccc2O[C@@H]1CN(C)Cc1ccc(Oc2ccccc2)cc1`, which inhibition is on record?
The inhibition was 101% (active).

With `COc1ccc(S(=O)(=O)N2CCCCN3[C@H](C2)[C@H](c2ccc(C#CCC(C)C)cc2)[C@@H]3CO)cc1` as the compound, how does the inhibition read?
Its inhibition is 98.1% (active).

With `C[C@@H]1CN([C@@H](C)CO)S(=O)(=O)c2ccc(C#CCN(C)C)cc2O[C@H]1CN(C)C(=O)C1CC1` as the compound, how does the inhibition read?
Its inhibition is 110% (active).

With `C[C@@H]1CN([C@@H](C)CO)C(=O)c2cc(NC(=O)Nc3cccc4ccccc34)ccc2O[C@H]1CN(C)Cc1ccc(Oc2ccccc2)cc1` as the compound, how does the inhibition read?
The inhibition was 103% (active).

For `C[C@@H]1CCCCO[C@H](CN(C)C(=O)NC2CCCCC2)[C@H](C)CN([C@H](C)CO)C(=O)c2cc(NS(=O)(=O)c3ccc(Cl)cc3)ccc2O1`, which inhibition is on record?
The inhibition was 106% (active).

With `C[C@@H]1CCCCO[C@@H](CN(C)Cc2ccc3c(c2)OCO3)[C@@H](C)CN([C@@H](C)CO)C(=O)c2cc(NC(=O)Nc3ccccc3)ccc2O1` as the compound, how does the inhibition read?
Its inhibition is 110% (active).

Which inhibition does the source give for `O=C(Nc1ccccc1)N1CCCCN2[C@H](CO)[C@@H](c3ccc(C#Cc4ccccn4)cc3)[C@H]2C1` here?
Its inhibition is 90% (inactive).

With `O=C(C[C@@H]1C[C@H]2c3cc(NC(=O)C4CCC4)ccc3O[C@H]2[C@@H](CO)O1)NCc1ccc2c(c1)OCO2` as the compound, how does the inhibition read?
Its inhibition is 12.6% (inactive).

For `C[C@H](CO)N1C[C@H](C)[C@@H](CN(C)S(=O)(=O)c2ccc(F)cc2)Oc2cc(C3=CCCC3)ccc2S1(=O)=O`, which inhibition is on record?
Its inhibition is 94.1% (inactive).

With `CNC[C@@H]1Oc2cc(C#CCC3CCCC3)ccc2S(=O)(=O)N([C@H](C)CO)C[C@H]1C` as the compound, how does the inhibition read?
The inhibition was 95% (active).

With `C[C@@H]1CCCCO[C@H](CN(C)C(=O)Nc2ccc(C(F)(F)F)cc2)[C@H](C)CN([C@H](C)CO)C(=O)c2cc(NC(=O)Nc3ccc(C(F)(F)F)cc3)ccc2O1` as the compound, how does the inhibition read?
The inhibition was 109% (active).

For `C[C@@H]1CN([C@@H](C)CO)S(=O)(=O)c2ccc(C#Cc3ccc(F)cc3)cc2O[C@H]1CN(C)C(=O)c1ccccn1`, which inhibition is on record?
Its inhibition is 108% (active).

With `C[C@@H]1CN([C@@H](C)CO)C(=O)c2cc(NC(=O)Nc3ccc(C(F)(F)F)cc3)ccc2O[C@@H](C)CCCCO[C@H]1CN(C)C(=O)c1ccccc1` as the compound, how does the inhibition read?
Its inhibition is 105% (active).

With `CCCNC(=O)N(C)C[C@@H]1Oc2ncc(C#Cc3ccccc3F)cc2C(=O)N([C@@H](C)CO)C[C@H]1C` as the compound, how does the inhibition read?
Its inhibition is 112% (active).

For `C[C@H]1CN([C@@H](C)CO)C(=O)c2ccccc2-c2ccccc2CO[C@@H]1CN(C)S(=O)(=O)c1ccc(C(F)(F)F)cc1`, which inhibition is on record?
The inhibition was 99.2% (active).

With `N#C[C@@H]1[C@@H](c2ccc(C#Cc3cccc(F)c3)cc2)[C@@H](CO)N1C(=O)C1CCC1` as the compound, how does the inhibition read?
Its inhibition is 104% (active).

Which inhibition does the source give for `Cc1noc(C)c1S(=O)(=O)Nc1ccc2c(c1)C(=O)N([C@@H](C)CO)C[C@H](C)[C@@H](CN(C)C(=O)Nc1cccc3ccccc13)OCCCC[C@H](C)O2` here?
The inhibition was 99.4% (active).

With `C[C@@H]1CN([C@@H](C)CO)S(=O)(=O)c2ccc(C#Cc3ccc(F)cc3)cc2O[C@H]1CN(C)C(=O)NC1CCCC1` as the compound, how does the inhibition read?
The inhibition was 105% (active).

With `C[C@@H]1CCCCO[C@H](CN(C)Cc2ccc(Cl)c(Cl)c2)[C@H](C)CN([C@@H](C)CO)C(=O)c2cc(NC(=O)C3CCCCC3)ccc2O1` as the compound, how does the inhibition read?
The inhibition was 97.4% (active).

With `O=C(C1CCC1)N1CCCCN2[C@H](CO)[C@H](c3ccc(-c4cccc(F)c4)cc3)[C@@H]2C1` as the compound, how does the inhibition read?
Its inhibition is 109% (active).

With `C[C@H]1CN([C@@H](C)CO)C(=O)Cc2cc(NC(=O)Cc3cn(C)c4ccccc34)ccc2O[C@@H]1CN(C)Cc1ccccc1` as the compound, how does the inhibition read?
The inhibition was 77.4% (inactive).

With `C[C@@H]1CCCCO[C@@H](CN(C)S(=O)(=O)c2ccc(Cl)cc2)[C@H](C)CN([C@@H](C)CO)C(=O)c2cc(NC(=O)Cc3ccccc3)ccc2O1` as the compound, how does the inhibition read?
Its inhibition is 108% (active).

— PubChem BioAssay AID651739 (Broad Institute, 2012)
